Results taken from ChEMBL document CHEMBL4296183, “CO-ADD screening of NIH NCI Natural Product Set III” (2020).
For part of these data: Results with a measured potency or affinity are listed apart.

Experiments:
Staphylococcus aureus = assay: Antibacterial activity against Staphylococcus aureus MRSA ATCC 43300 (CO-ADD:GP_020); MIC in CAMBH media using NBS plates, by Resazurin F(560/590); type: functional; details: Concentration 20 uM, ASSAY_TEST Inhibition of Bacterial Growth, detection method Resazurin, Fluorescence (ex560/em590), MEDIA CAMHB, plate type 384well, CORNING #3640, time 18 hr
Acinetobacter baumannii = assay: Antibacterial activity against Acinetobacter baumannii ATCC 19606 (CO-ADD:GN_034); MIC in CAMBH media using NBS plates, by Resazurin F(560/590); type: functional; details: Concentration 20 uM, ASSAY_TEST Inhibition of Bacterial Growth, detection method Resazurin, Fluorescence (ex560/em590), MEDIA CAMHB, plate type 384well, CORNING #3640, time 18 hr
Escherichia coli = assay: Antibacterial activity against Escherichia coli ATCC 25922 (CO-ADD:GN_001); MIC in CAMBH media using NBS plates, by Resazurin F(560/590); type: functional; details: Concentration 20 uM, ASSAY_TEST Inhibition of Bacterial Growth, detection method Resazurin, Fluorescence (ex560/em590), MEDIA CAMHB, plate type 384well, CORNING #3640, time 18 hr
Klebsiella pneumoniae = details: Concentration 20 uM; ASSAY_TEST Inhibition of Bacterial Growth; detection method Absorption (OD600); MEDIA CAMHB; plate type 384well; NBS; CORNING #3640; time 18 hr
Candida albicans = details: 20 µM
Cryptococcus neoformans = details: Concentration 20 uM; ASSAY_TEST Inhibition of Fungal Growth; detection method Resazurin; Absorption (OD600-OD570); plate type 384well; NBS; CORNING #3640

Structure (SMILES) | Inhibition (Staphylococcus aureus) | Inhibition (Acinetobacter baumannii) | Inhibition (Escherichia coli) | Inhibition (Klebsiella pneumoniae) | Inhibition (Candida albicans) | Inhibition (Cryptococcus neoformans)
C1CCC(NC2CCCCC2)CC1.COC1C(OC(=O)/C=C/C=C/C=C/C=C/C(=O)O)CCC2(CO2)C1C1(C)OC1CC=C(C)C (stereo not given) | 16.49% | -13.86% | 8.82% | -0.23% | 9.6% | -7.96%
CN1CCc2cc3c(cc2[C@H]1[C@@H]1OC(=O)c2c1ccc1c2OCO1)OCO3 [BICUCULLINE] | 11.14% | -4.97% | 3.43% | 11.38% | -1.4% | -11.52%
CO[C@@H]1[C@H](O)CC[C@]2(CO2)[C@H]1[C@@]1(C)O[C@@H]1CC=C(C)C | 4.97% | 1.38% | 4.31% | 14.33% | 4.27% | -4.91%
C=C1C(=O)O[C@@H]2C[C@@H](C)[C@@H]3C=CC(=O)[C@@]3(C)[C@@H](O)[C@H]12 [HELENALIN] | 9.39% | -4.22% | 4.79% | 9.92% | 2.42% | -2.82%
COc1c2c(c(CC=C(C)C)c3oc(=O)c(-c4ccc(O)cc4)c(O)c13)OC(C)(C)C=C2 [LONCHOCARPIC ACID] | 25.18% | -13.6% | 7.94% | -4.69% | -1.79% | -11.25%
CCN1C[C@]2(COC)[C@H](O)C[C@H](OC)[C@]34C1[C@H]([C@H](OC)[C@H]23)[C@]1(OC(C)=O)[C@H]2[C@@H](OC(=O)c3ccccc3)[C@](O)(C[C@H]24)[C@@H](OC)[C@@H]1O | 12.16% | -8.01% | 7.77% | 3.92% | -0.67% | -9.39%
CC[C@H]1CN2CCc3cc(OC)c(OC)cc3[C@@H]2C[C@@H]1C[C@H]1NCCc2c1[nH]c1ccc(O)cc21 [TUBULOSINE] | 2.68% | -12.49% | 3.63% | -0.53% | 2.67% | -8.19%
COc1ccc2c(c1OC)CN1CCc3cc4c(cc3C1C2)OCO4 (stereo not given) [TETRAHYDROBERBERINE] | 10.57% | -8.62% | 7.87% | -2.26% | -1.05% | -13.18%
CC(C)(O)C1C2OC(=O)C1C1(O)CC3OC34C(=O)OC2C14C (stereo not given) | -15.24% | -3.06% | 2.11% | 1.65% | 3.44% | -6.7%
COc1ccc2c3c([nH]c2c1)[C@H](C=C(C)C)N1C(=O)[C@@H]2CCCN2C(=O)[C@@H]1C3 [FUMITREMORGIN] | -0.07% | 0.14% | 5.9% | -0.45% | 1.52% | -5.88%
COc1cccc2c1cc([N+](=O)[O-])c1c(C(=O)O)cc3c(c12)OCO3 [ARISTOLOCHIC ACID] | -13.97% | -2.12% | 5.35% | -1.07% | 8.48% | -6.51%
C=C1C(=O)OC2C1CCC(C)C1(O)C=CC(=O)C21C (stereo not given) | -5.72% | -10.47% | 2.36% | 3.79% | -0.93% | -3.28%
CC[C@@]1(O)C(=O)OCc2c1cc1n(c2=O)Cc2cc3ccccc3nc2-1 [CAMPTOTHECIN] | 9.46% | -0.94% | 5.98% | 5.61% | 4.14% | -6.71%
CC(=O)O[C@@H]1[C@@H](O)C2=C3[C@]4(C)[C@@H]1C(C)(C)C(=O)C[C@@H]4[C@]3(O)[C@H](OC(C)=O)[C@@]1(C[C@@H]1C)C2=O | 17.09% | -6.85% | 0.22% | 10.98% | -0.55% | -8.42%
C[C@H]1CCC/C=C/[C@@H]2C[C@H](O)C[C@H]2[C@H](O)/C=C/C(=O)O1 [BREFELDIN A] | 11.17% | -7.42% | 11.85% | -5.16% | 51.3% | -9.22%
O=P1(N(CCCl)CCCl)NCCCO1 (stereo not given) [CYCLOPHOSPHAMIDE ANHYDROUS] | 22.17% | -9.14% | 1.21% | 1.43% | -2.64% | -8.46%
CC1OC(=O)C2CC3CCCCC3C(/C=C/C3CCCC(C)N3C)C12 (stereo not given) | 14.11% | -6.83% | 5.85% | 4.75% | 0.31% | -10.1%
CC[C@](C)(O)C(=O)O[C@H]1C(=O)O[C@@H]2C[C@H]3C(C)=C[C@H](O)[C@@H](O)[C@]3(C)[C@H]3[C@@]4(O)OC[C@]32[C@@H]1[C@@H](C)[C@H]4O | 12.34% | -9.38% | 1.71% | 10.36% | 4.77% | -4.27%
CCCCCC(O)C1C(=O)OC(C)C(O)/C=C/C=C/C=C/C=C/C=C(\C)C(O)C(O)C(O)CC(O)CC(O)CC(O)CC(O)CC1O (stereo not given) | -5.29% | 1.14% | 2.6% | 3.06% | -5.54% | -5.55%
CCC/C=C/C=C/C(=O)OC1/C(=C/C(=O)OC)CC2CC(C(C)O)OC(=O)CC(O)CC3CC(OC(C)=O)C(C)(C)C(O)(CC4C/C(=C/C(=O)OC)CC(/C=C/C(C)(C)C1(O)O2)O4)O3 (stereo not given) | 15.23% | -8.5% | 2.2% | 8.82% | -7.78% | -7.31%
OC1CN2CC[C@H](O)[C@@H]2C(O)[C@@H]1O (stereo not given in full) | -15.58% | -6.5% | 3.63% | -1.47% | 2.3% | -9.42%
COC1C(O)C(C)OC(OC2C(Oc3cccc4c(O)c5c(=O)oc6ccc(C)c7c(=O)oc(c34)c5c67)OC(C)C(O)C2O)C1O (stereo not given) | -17.7% | -6.91% | -0.53% | 2.04% | -2.79% | -9.89%
CC12C(=O)C=CCC1=CCC1C2CCC2(O)C(=O)OC3(C)C4CC5(C)C(COC16OC23C5C6=O)C(=O)O4 (stereo not given) | 21.05% | -16.5% | 8.61% | -1.2% | -2.84% | -7.36%
C=C1C(C)C2C(Cc3ccccc3)NC(=O)C23C(OC(C)=O)/C=C/C(C)(O)CC(C)C/C=C/C3C1O (stereo not given) | -5.72% | -9.16% | -0.68% | -1.52% | 1.45% | -3.95%
COc1ccc(C(=O)O[C@H]2CC[C@@]3(C)[C@@H]4CC[C@H]5[C@]6(O)C[C@H](O)[C@@]7(O)[C@@H](CN8C[C@@H](C)CC[C@H]8[C@@]7(C)O)[C@]6(O)C[C@@]53OC24O)cc1OC | 16.97% | -4.41% | 7.62% | 3.66% | -1.53% | -9.31%
CC(O)CCC(=O)c1ccoc1 (stereo not given) | -1.39% | -6.14% | 1.51% | -0.54% | -0.15% | -5.46%
CC(=O)OC(C)(C)/C=C/C(=O)[C@](C)(O)[C@H]1[C@H](O)C[C@@]2(C)[C@@H]3CC=C4[C@@H](C=C(O)C(=O)C4(C)C)[C@]3(C)C(=O)C[C@]12C [CUCURBITACIN E] | -16.96% | -9.18% | 4.67% | -1.27% | -1.39% | -7.52%
CC1CCC2C(C)C(=O)OC3OC4(C)CCC1C32OO4 (stereo not given) | 7.59% | -3.18% | 7.05% | 14.85% | 23.7% | -16.17%
COc1ccc2c(c1O)-c1c(OC)c(OC)cc3c1C(C2)N(C)CC3 (stereo not given) | 23.71% | 2.34% | 4.51% | 6.13% | -0.15% | -10.21%
CC1CCC2C(C)C3C(CC4C5CC=C6CC(OC7OC(CO)C(O)C(OC8OC(CO)C(O)C(O)C8O)C7OC7OC(C)C(O)C(O)C7O)CCC6(C)C5CCC43C)N2C1.Cl (stereo not given) | -4.66% | -5.32% | -0.39% | 4.14% | -2.24% | -10.4%
